Experimental findings from PubChem BioAssay are described below.

The source made the active and inactive calls. Unless noted, how the calls were made is not given here.

The nature of experiment [1]: anti-His antibody binders, primary screen, artefact control for SMM control protein annotation, biochemical, small-molecule microarray, 635 nm fluorescence (AID 1128).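 Further: score merges feature fluorescence with signal-to-noise for each printed compound spot.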 As to conditions: anti-His Alexa647 antibody binding, higher = more signal.
Experiment [2] has as its system Human papillomavirus type 1a E7 protein (residues 1-88). In words: HPV1a E7 small-molecule binders, primary screen, biochemical, small-molecule microarray, residues 1-88, 635 nm (AID 1129). The following applies: small-molecule microarray binding, fluorescence 635 nm; higher = more signal.
Experiment [3] deals with Focal adhesion kinase 1 (Homo sapiens) (UniProt Q05397). In words: small-molecule microarray binders of FAK, primary screen, biochemical, 635/667 nm fluorescence, BSA, DTT (AID 1130).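 Further: composite of spot emission at 667 nm and signal to noise over triplicate slides.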 As to conditions: PTK2 binding, 635 nm fluorescence, higher = more signal.
Chain of Focal adhesion kinase 1 (Homo sapiens) (Q05397 whole entry, looked up): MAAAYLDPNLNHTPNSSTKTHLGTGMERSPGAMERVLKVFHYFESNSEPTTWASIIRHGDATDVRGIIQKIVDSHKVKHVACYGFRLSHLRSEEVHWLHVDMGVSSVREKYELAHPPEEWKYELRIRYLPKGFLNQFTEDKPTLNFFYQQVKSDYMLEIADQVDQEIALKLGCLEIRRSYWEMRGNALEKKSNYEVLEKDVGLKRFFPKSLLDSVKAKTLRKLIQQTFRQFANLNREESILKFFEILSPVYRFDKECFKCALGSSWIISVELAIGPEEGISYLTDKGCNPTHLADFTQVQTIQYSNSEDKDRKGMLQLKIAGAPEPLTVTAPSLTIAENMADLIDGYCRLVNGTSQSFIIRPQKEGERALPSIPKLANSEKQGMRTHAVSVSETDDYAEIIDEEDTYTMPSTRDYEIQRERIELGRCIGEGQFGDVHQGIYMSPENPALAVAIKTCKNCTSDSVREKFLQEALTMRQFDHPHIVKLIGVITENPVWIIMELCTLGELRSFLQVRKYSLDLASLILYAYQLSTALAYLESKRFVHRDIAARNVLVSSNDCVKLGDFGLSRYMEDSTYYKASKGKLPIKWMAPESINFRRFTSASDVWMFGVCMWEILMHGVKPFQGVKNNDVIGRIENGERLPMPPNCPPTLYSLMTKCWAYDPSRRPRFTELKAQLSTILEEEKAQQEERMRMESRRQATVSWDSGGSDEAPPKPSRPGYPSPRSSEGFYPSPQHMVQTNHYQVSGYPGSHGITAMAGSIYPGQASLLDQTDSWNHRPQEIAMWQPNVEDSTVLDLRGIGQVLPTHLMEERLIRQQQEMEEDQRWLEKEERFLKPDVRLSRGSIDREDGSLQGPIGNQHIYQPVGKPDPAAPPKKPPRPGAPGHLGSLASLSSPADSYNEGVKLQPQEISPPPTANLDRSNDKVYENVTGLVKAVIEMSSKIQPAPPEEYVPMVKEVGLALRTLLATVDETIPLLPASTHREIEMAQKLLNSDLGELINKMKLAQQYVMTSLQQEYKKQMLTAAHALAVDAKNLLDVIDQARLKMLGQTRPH
Experiment [4] concerns Fibrinogen (Alexa647-labelled). Kind of experiment: fibrinogen binders on compound microarrays, profiling panel, artefact control for SMM control-protein annotation, biochemical, small-molecule microarray, 635/667 nm fluorescence (AID 1131).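 Further: z-score merges 667 nm fluorescence with per-spot signal-to-noise over triplicate slides.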 The following applies: fibrinogen-A647 binding fluorescence, higher = more signal.
Experiment [5] deals with Follistatin (Homo sapiens) (UniProt P19883). Kind of experiment: follistatin binders on small-molecule microarrays, primary screen, biochemical, small-molecule microarray, 635/667 nm fluorescence (AID 1132). As to conditions: FST binding, 635 nm fluorescence, higher = more signal.
Chain of Follistatin (Homo sapiens) (P19883 whole entry, looked up): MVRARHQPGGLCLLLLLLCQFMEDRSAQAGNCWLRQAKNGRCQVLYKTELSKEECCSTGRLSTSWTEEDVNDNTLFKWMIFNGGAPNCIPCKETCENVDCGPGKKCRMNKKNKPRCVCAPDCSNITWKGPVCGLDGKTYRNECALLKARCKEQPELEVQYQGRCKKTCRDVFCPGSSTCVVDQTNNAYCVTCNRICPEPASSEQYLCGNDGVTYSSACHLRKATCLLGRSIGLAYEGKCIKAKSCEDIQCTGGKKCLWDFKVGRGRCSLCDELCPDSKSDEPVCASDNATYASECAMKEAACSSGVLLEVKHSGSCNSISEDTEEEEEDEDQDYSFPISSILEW
The target of experiment [6] is Fibroblast growth factor 2 (Homo sapiens) (UniProt P09038). In words: FGF2 binders on small-molecule microarrays, primary screen, biochemical, small-molecule microarray, 635/667 nm fluorescence (AID 1133). The following applies: small-molecule microarray binding, FGF2, fluorescence 635/667; higher = more signal.
Chain of Fibroblast growth factor 2 (Homo sapiens) (P09038 whole entry, looked up): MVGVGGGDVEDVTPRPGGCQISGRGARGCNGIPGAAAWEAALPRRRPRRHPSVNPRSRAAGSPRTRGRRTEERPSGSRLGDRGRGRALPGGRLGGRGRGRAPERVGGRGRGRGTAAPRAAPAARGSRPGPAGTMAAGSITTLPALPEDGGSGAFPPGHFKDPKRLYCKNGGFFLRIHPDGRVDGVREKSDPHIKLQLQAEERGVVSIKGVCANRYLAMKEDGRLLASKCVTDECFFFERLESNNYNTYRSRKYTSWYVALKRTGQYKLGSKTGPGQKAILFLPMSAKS
Experiment [7] can be described thus: mitochondrial membrane potential change in A549 cells, profiling panel, cell-based, JC-1 fluorescence, basal, 24 h, 100 nL (AID 1138).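 Further: A549 lung adenocarcinoma cells under basal conditions with no added stimulus; test concentration not given here.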 As to conditions: higher = more signal.
A further experiment has as its system Lefty1. Kind of experiment: Lefty1 binders on small-molecule microarrays, primary screen, biochemical, small-molecule microarray, 635/667 nm fluorescence (AID 1139). As to conditions: small-molecule microarray binding, fluorescence 635/667; higher = more signal.
In experiment [8] the test system is wheat germ agglutinin (Triticum aestivum), Alexa647-labelled. In words: wheat germ agglutinin binders on compound microarrays, profiling panel, artefact control for SMM control-protein annotation, biochemical, small-molecule microarray, 635/667 nm fluorescence (AID 1140).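 Further: score merges 667 nm feature emission with signal to noise over triplicate slides.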 As to conditions: WGA-A647 binding, 635 nm fluorescence, higher = more signal.
For experiment [9], the target named is Luciferin 4-monooxygenase (Photinus pyralis) (UniProt P08659). In words: firefly luciferase enzyme inhibitors, primary screen, biochemical, luminescence, purified enzyme, 2006 set (AID 1141).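 Further: cell-free assay with purified firefly luciferase at 100 ng per well in PBS; test concentration not given here.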 The following applies: SteadyGlo luminescence, 30 min, higher = more signal, called active from +8 up or from −8 down.
Chain of Luciferin 4-monooxygenase (Photinus pyralis) (P08659 whole entry, looked up): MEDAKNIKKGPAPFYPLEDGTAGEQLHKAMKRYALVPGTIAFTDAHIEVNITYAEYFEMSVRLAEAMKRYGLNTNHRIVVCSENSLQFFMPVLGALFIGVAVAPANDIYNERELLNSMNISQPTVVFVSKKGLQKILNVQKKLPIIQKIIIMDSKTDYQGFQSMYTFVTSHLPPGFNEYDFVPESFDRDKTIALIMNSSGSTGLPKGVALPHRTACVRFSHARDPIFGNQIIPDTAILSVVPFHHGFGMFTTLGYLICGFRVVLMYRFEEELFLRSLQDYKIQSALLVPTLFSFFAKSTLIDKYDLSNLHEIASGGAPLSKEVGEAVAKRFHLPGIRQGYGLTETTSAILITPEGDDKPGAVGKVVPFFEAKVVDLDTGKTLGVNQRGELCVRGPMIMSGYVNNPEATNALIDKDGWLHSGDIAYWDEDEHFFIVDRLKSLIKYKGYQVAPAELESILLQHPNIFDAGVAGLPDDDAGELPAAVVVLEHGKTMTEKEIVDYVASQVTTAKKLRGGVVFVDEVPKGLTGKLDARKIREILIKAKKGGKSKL
Experiment [10] deals with Wnt5a (protein binding on small-molecule microarray). In words: Wnt5a binders on small-molecule microarray, primary screen, biophysical, 635/667 nm fluorescence (AID 1142).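 Further: fluorescence read at 667 nm with signal to noise per printed feature.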 The following applies: 635 nm fluorescence, higher = more signal.
The nature of experiment [11]: cell viability in Huh7 cells, primary screen, cytotoxicity control for HCV replication inhibitor project, CellTiter-Glo luminescence, basal, 48 h (AID 1143).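 Further: Huh7 hepatoma cells carrying a hepatitis C replication reporter with no stimulus; test concentration not given here.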 The following applies: Huh7 HCV replicon, higher = more signal, called active from +8 up or from −8 down. Background: ATP-based viability assays read luminescence as a measure of living cells.
The nature of experiment [12]: P. aeruginosa biofilm formation inhibitors, primary screen, PAO1 strain, BacTiter-Glo luminescence, LB-PBS (AID 1144). The following applies: 12 h, higher = more signal.
The nature of experiment [13]: CREB reporter modulators without forskolin, primary screen, cell-based, PC12, CRE-LacZ reporter, unstimulated (AID 1145). The following applies: no forskolin, luminescence, 4.5 h, higher = more signal, called active from +8 up or from −8 down.
The nature of experiment [14]: CREB reporter modulators under forskolin, primary screen, cell-based, PC12, CRE-LacZ reporter, forskolin-stimulated (AID 1146).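 Further: PC12 cells with 6xCRE LacZ reporter stimulated by forskolin 10 µM; beta-galactosidase reporter signal reflecting CREB driven transcription.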 As to conditions: luminescence, 4.5 h, higher = more signal, called active from +8 up or from −8 down.
Experiment [15] deals with Streptavidin (Streptomyces avidinii) (UniProt P22629). Kind of experiment: streptavidin binders on small-molecule microarray, primary screen, artefact control for SMM compound annotation, biophysical, 635/667 nm fluorescence (AID 1147).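 Further: signal reflects streptavidin binding to arrayed compounds as a control protein.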 As to conditions: streptavidin binding, higher = more signal.
Chain of Streptavidin (Streptomyces avidinii) (P22629 whole entry, looked up): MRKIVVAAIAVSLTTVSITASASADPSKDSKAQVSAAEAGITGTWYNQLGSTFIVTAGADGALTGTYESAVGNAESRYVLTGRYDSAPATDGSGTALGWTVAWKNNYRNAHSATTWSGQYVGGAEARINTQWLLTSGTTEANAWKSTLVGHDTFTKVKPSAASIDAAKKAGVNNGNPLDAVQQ
Experiment [16] can be described thus: small-molecule binders of probe aInhba, primary screen, biochemical, small-molecule microarray, 635/667 nm fluorescence (AID 1148).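 Further: score merges 667nm spot fluorescence with signal-to-noise for antibody binding to printed compounds.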 The following applies: higher = more signal.
The target in experiment [17] is Torsin-1A (Homo sapiens) (UniProt O14656). In words: torsin A binders from cell lysate, primary screen, small-molecule microarray, wild-type, 635/667 nm (AID 1149). As to conditions: COS7 hTOR1A-WT lysate, 635 nm fluorescence, higher = more signal.
Chain of Torsin-1A (Homo sapiens) (O14656 whole entry, looked up): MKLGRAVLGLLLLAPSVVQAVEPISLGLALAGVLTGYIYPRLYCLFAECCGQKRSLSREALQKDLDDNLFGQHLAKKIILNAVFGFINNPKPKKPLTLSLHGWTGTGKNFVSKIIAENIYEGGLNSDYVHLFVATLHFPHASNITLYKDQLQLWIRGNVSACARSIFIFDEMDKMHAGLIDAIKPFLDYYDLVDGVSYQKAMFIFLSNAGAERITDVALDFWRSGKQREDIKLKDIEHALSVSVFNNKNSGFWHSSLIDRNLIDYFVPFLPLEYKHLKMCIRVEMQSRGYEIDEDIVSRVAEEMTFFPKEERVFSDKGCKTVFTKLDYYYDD
The target is the same in experiment [18]. Kind of experiment: small-molecule binders of mutant TOR1A in lysate, primary screen, cell lysate, small-molecule microarray, COS7 lysate, 635/667 nm fluorescence (AID 1150).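 Further: score pools 667 nm emission and signal to noise measuring lysate protein binding.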 As to conditions: COS7 hTOR1A mutant lysate, 635 nm fluorescence, higher = more signal.
Experiment [19] has as its system Sonic hedgehog protein (Shh). Kind of experiment: small-molecule binders of Shh protein, primary screen, biochemical, small-molecule microarray, 635/667 nm fluorescence (AID 1151).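 Further: Shh protein binding to compounds spotted on small-molecule microarray slides; score combines spot fluorescence intensity with signal-to-noise across triplicate slides.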 As to conditions: small-molecule microarray binding, 635 nm fluorescence; higher = more signal.

For `COC(=O)[C@@]1(Cc2ccccc2)[C@H]2c3cc(C(=O)N(C)C)n(Cc4ccccc4)c3C[C@H]2CN1C(=O)c1ccccc1`, the composite z-score in experiment [1] is 1.21; in [2] it was 1.13; in experiment [3], 0.614; in [4], 0.839; in experiment [5], 0.241; in experiment [6] it was -0.605. Besides, the composite z-score is -0.0169 with Lefty1; 1.04 in experiment [8]; 0.347 in experiment [10]; 1.68 in [15]; 0.209 in experiment [16]; -0.314 with Torsin-1A (Homo sapiens) [17]. The values for the composite z-score (with Torsin-1A (Homo sapiens) [18]; in [19]) were 0.766 and -0.867, respectively. For the same compound, the z-score in [7] was 0.458; in experiment [9], 1.66 (inactive); in experiment [11] it was -0.513 (inactive); in experiment [12], 0.0307 (inactive); in [13] it was 0.776 (inactive); in [14], 1.08 (inactive).
For `C=C(CCCC)C(=O)CC[C@@H](OC(=O)c1ccccc1-c1ccccc1C(=O)O)c1ccc(CO)o1`, the composite z-score in experiment [1] was 0.39; in experiment [2], 1.1; in experiment [3], -0.248; in [4] it was 0.294; in experiment [5], 1.3; in experiment [6] it was 1.31. Moreover, the composite z-score in the experiment on Lefty1 was 1.38; in experiment [8] it was 0.445; in experiment [10], 0.233; in experiment [15], -0.3; in experiment [16] it was 0.181; with Torsin-1A (Homo sapiens) [17] it was 1.29. Also, the values for the composite z-score (in the experiment with Torsin-1A (Homo sapiens) [18]; in [19]) were 0.854 and 1.08, respectively. Further, the z-score in experiment [7] was 0.31; in experiment [9], -3.84 (inactive); in experiment [11], 0.0462 (inactive); in experiment [12] it was -0.0968 (inactive); in experiment [13] it was -0.219 (inactive); in experiment [14] it was 0.432 (inactive).
Regarding `C=CCNC(=O)[C@@H]1[C@H]2C(=O)O[C@H](c3ccccc3)[C@H](c3ccccc3)N2[C@H](c2ccccc2OCCO)[C@@]12C(=O)N(C(=O)OCCOC)c1ccc(C#CCC(C(=O)OC)C(=O)OC)cc12`, the composite z-score is 1.39 in experiment [1]; 1.23 in experiment [2]; 1.25 in experiment [3]; 0.896 in experiment [4]; 1.04 in [5]; 1.42 in experiment [6]. In addition, the composite z-score in the experiment with Lefty1 is 1.11; in [8] it was 1.12; in experiment [10] it was 0.978; in experiment [15], 1.63; in [16], 0.86; with Torsin-1A (Homo sapiens) [17], 0.612. Moreover, the results for the composite z-score (with Torsin-1A (Homo sapiens) [18]; in experiment [19]) were 1.56 and 2.04, respectively. Besides, the z-score is -0.453 in experiment [7]; 0.112 (inactive) in experiment [9]; -5.68 (inactive) in [11]; 0.0376 (inactive) in experiment [12]; -0.195 (inactive) in experiment [13]; -0.569 (inactive) in experiment [14].
On to `COc1ccc([Si](C)(C)[C@@H]2[C@@H](CCO)O[C@]3(C(=O)N(Cc4cccc(N5CCCCC5=O)c4)c4ccccc43)[C@H]2C)cc1`, for which the composite z-score came to 0.49 in experiment [1]; 1.17 in [2]; 0.0366 in experiment [3]; 0.825 in experiment [4]; 1.01 in [5]; 0.885 in experiment [6]. Further, the composite z-score with Lefty1 is 0.883; in experiment [8], 0.746; in [10], -0.0438; in experiment [15] it was -0.276; in experiment [16], -0.024; with Torsin-1A (Homo sapiens) [17] it was 0.38. The figures for the composite z-score (with Torsin-1A (Homo sapiens) [18]; in experiment [19]) were 0.965 and 1.27, respectively. Further, the z-score in experiment [7] was -0.425; in experiment [9], -0.724 (inactive); in experiment [11], -7.9 (inactive); in [12], 0.671 (inactive); in experiment [13], 15.5 (active); in [14], 0.456 (inactive).
For the compound `O=C1OCC=C[C@H]2OC34C=CCN(CCN5CCOCC5)C(=O)[C@H]3N(CCCCCCO)C(=O)[C@@H]4[C@@H]12` (stereo not given in full), the composite z-score was 3.21 in experiment [1]; -0.206 in experiment [2]; -0.0142 in experiment [3]; -0.469 in experiment [4]; 0.277 in experiment [5]; -0.131 in experiment [6]. Moreover, the composite z-score in the experiment with Lefty1 is 0.659; in experiment [8], -0.0261; in experiment [10], 0.0272; in experiment [15], -0.278; in experiment [16], -0.0604; with Torsin-1A (Homo sapiens) [17] it was 0.135. The composite z-score was -0.0406 with Torsin-1A (Homo sapiens) [18] and 0.572 in [19]. Moreover, the z-score was 0.582 in experiment [7]; -0.689 (inactive) in [9]; -0.39 (inactive) in experiment [11]; 1.73 (inactive) in experiment [12]; 0.862 (inactive) in [13]; -0.201 (inactive) in experiment [14].
